Laboratory results taken from PubChem BioAssay.
Unmarked numbers belong to inactive results. Some of the results follow. Active and inactive are the calls of the source. Unless noted, no stated cut-off is given here; in the data, active means inhibition above about 25%; inactive means the rest.

Assays:
[1] = biological target: Serine protease HTRA1 (Homo sapiens) (UniProt Q92743); test: HTRA1 protease inhibitors, retest, confirmation, biochemical, fluorescence polarization (AID 540248;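 active means mean inhibition over three repeats above a set limit taken from the earlier primary screen, cut at about 37% in these data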;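 further: 0% = HTRA1 with DMSO and 100% = wells lacking HTRA1; inhibitors block probe binding so polarization drops and inhibition rises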); details: recombinant HTRA1, FP-rhodamine activity-based probe, at 5.96 µM, stronger effect = higher value
[2] = growth loss of phage-infected E. coli expressing H. pylori AddAB, confirmation, AddAB inhibitor project, absorbance, E. coli V3065, T4 phage, triplicate (AID 488942;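 active means mean inhibition above a set limit taken from the earlier primary screen, cut at about 13% in these data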;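 further: higher means less bacterial growth since AddAB block lets phage replicate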); details: OD, at 11.9 µM, stronger effect = higher value, T4 phage with gene 2 nonsense mutations
[3] = growth loss of RecBCD+ E. coli with mutant T4 phage, counter-screen for AddAB inhibitor project, absorbance, V66 E. coli (AID 488955;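 active means mean inhibition above the mean of solvent-only control wells plus 3 SD, cut at about 4% in these data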;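 further: optical density read after an 18 h incubation at 37 °C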); details: OD growth, at 11.9 µM, stronger effect = higher value
[4] = bacterial viability inhibition counter-screen, confirmation, counter-screen for AddAB inhibitor project, absorbance (AID 488956); details: absorbance (AddAB counterscreen), at 11.9 µM, stronger effect = higher value
[5] = growth loss of phage-infected RecBCD+ E. coli, confirmation, RecBCD inhibitor project, absorbance, E. coli V66, T4 gene 2 phage (AID 651982;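 active means mean inhibition over triplicates exceeding the hit threshold derived in the original primary screen, cut at about 11% in these data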); details: E. coli V66 + T4 2- phage, growth OD; at 11.9 µM; stronger effect = higher value
[6] = E. coli viability inhibition, counter-screen for RecBCD inhibitor project, absorbance, high throughput (AID 651983; in the data active means inhibition above about 20%;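 further: E. coli strain V66 grown with compound alone and no phage infection; 0% = bacteria with DMSO vehicle only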); details: absorbance (OD) growth, at 11.9 µM, stronger effect = higher value
[7] = growth loss of phage-infected AddAB-carrying E. coli, confirmation, counter-screen for RecBCD inhibitor project, absorbance, E. coli V3065, T4 phage (AID 651984;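 active means mean inhibition above the solvent-only control wells' mean plus 3 SD, cut at about 22% in these data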;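 further: higher means less bacterial growth from phage killing when AddAB is blocked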); details: E. coli expressing H. pylori AddAB + T4 phage, OD growth; at 11.9 µM; stronger effect = higher value; gene 2 mutant T4, recBCD-deleted host
[8] = biological target: Platelet-activating factor acetylhydrolase IB subunit alpha1 (Homo sapiens) (UniProt Q15102); test: PAFAH1B3 enzyme inhibitors, confirmation, biochemical, fluorescence polarization, human (AID 493032;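 active means average inhibition over triplicate runs above the hit cutoff set in the earlier primary screen, cut at about 25% in these data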;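 further: 0% = enzyme with DMSO and 100% = wells lacking PAFAH1B3 protein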); details: recombinant PAFAH1B3, FP-Rh activity-based probe, at 3.39 µM, stronger effect = higher value
Chain of Platelet-activating factor acetylhydrolase IB subunit alpha1 (Homo sapiens) (Q15102 whole entry, looked up): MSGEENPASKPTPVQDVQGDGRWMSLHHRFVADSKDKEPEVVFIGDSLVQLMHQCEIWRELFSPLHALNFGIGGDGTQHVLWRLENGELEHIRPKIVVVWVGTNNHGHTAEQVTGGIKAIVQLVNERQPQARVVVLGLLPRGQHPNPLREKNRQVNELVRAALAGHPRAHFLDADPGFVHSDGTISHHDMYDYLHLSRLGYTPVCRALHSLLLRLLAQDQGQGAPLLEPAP

[9] = biological target: Photoreceptor-specific nuclear receptor (Homo sapiens) (UniProt Q9Y5X4); test: NR2E3 agonist confirmation in cells, cell-based, luminescence, CHO-S two-hybrid (AID 624378;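 active means average inhibition above a cutoff equal to the mean inhibition of all tested compounds plus one SD, cut at about 70% in these data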;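 further: 0% = DMSO in NR2E3 cells and 100% = DMSO in cells lacking NR2E3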); details: CHO-S mammalian two-hybrid NR2E3-NCOR, luciferase luminescence; at 3.98 µM; stronger effect = higher value
Chain of Photoreceptor-specific nuclear receptor (Homo sapiens) (Q9Y5X4 whole entry, looked up, the tested form may be a part): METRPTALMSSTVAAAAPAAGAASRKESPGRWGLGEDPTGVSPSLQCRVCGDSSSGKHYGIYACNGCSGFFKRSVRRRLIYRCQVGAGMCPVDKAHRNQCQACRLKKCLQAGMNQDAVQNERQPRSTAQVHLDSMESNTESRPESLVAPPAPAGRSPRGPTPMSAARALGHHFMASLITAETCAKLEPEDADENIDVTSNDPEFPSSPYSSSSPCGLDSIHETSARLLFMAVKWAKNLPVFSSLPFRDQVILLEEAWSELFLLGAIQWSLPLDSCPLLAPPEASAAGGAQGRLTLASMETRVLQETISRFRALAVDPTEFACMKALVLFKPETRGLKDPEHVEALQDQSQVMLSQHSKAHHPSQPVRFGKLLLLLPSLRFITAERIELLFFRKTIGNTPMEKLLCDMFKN

[10] = GAL4-VP16 reporter modulators, confirmation, counter-screen for NR2E3 agonist project, cell-based, luminescence, CHO-S, high throughput (AID 624379;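 active means mean inhibition above a cutoff equal to the average over all tested compounds plus one standard deviation, cut at about 70% in these data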;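 further: luciferase from a UAS reporter driven by GAL4-VP16 transactivation; 0% = DMSO with VP16-transfected cells and 100% = DMSO with cells lacking VP16; higher means less reporter light so more repression of VP16 activity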); details: CHO-S GAL4-VP16 luciferase reporter, at 3.98 µM, stronger effect = higher value
[11] = tested on: transactivating tegument protein VP16 (Human herpesvirus 1); test: VP16 transactivation reporter inhibitors, counter-screen for SRC2 inhibitor project, cell-based, luminescence, single concentration (AID 652007; in the data active means inhibition above about 36%); details: cell-based VP16 transactivation luciferase reporter, at 8.9 µM, stronger effect = higher value
[12] = biological target: Nuclear receptor coactivator 2 (Homo sapiens) (UniProt Q15596); test: SRC2 coactivator transcriptional activity inhibitors, confirmation, cell-based, luminescence, HEK293, triplicate (AID 652008;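 active means mean inhibition above 46.5%, the solvent-only control mean plus 3 SD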;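 further: 0% = DMSO-treated cells and 100% = Gossypol at 36 µM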); details: HEK293 GAL4-SRC2 luciferase reporter, at 8.9 µM, stronger effect = higher value
Chain of Nuclear receptor coactivator 2 (Homo sapiens) (Q15596 whole entry, looked up, the tested form may be a part): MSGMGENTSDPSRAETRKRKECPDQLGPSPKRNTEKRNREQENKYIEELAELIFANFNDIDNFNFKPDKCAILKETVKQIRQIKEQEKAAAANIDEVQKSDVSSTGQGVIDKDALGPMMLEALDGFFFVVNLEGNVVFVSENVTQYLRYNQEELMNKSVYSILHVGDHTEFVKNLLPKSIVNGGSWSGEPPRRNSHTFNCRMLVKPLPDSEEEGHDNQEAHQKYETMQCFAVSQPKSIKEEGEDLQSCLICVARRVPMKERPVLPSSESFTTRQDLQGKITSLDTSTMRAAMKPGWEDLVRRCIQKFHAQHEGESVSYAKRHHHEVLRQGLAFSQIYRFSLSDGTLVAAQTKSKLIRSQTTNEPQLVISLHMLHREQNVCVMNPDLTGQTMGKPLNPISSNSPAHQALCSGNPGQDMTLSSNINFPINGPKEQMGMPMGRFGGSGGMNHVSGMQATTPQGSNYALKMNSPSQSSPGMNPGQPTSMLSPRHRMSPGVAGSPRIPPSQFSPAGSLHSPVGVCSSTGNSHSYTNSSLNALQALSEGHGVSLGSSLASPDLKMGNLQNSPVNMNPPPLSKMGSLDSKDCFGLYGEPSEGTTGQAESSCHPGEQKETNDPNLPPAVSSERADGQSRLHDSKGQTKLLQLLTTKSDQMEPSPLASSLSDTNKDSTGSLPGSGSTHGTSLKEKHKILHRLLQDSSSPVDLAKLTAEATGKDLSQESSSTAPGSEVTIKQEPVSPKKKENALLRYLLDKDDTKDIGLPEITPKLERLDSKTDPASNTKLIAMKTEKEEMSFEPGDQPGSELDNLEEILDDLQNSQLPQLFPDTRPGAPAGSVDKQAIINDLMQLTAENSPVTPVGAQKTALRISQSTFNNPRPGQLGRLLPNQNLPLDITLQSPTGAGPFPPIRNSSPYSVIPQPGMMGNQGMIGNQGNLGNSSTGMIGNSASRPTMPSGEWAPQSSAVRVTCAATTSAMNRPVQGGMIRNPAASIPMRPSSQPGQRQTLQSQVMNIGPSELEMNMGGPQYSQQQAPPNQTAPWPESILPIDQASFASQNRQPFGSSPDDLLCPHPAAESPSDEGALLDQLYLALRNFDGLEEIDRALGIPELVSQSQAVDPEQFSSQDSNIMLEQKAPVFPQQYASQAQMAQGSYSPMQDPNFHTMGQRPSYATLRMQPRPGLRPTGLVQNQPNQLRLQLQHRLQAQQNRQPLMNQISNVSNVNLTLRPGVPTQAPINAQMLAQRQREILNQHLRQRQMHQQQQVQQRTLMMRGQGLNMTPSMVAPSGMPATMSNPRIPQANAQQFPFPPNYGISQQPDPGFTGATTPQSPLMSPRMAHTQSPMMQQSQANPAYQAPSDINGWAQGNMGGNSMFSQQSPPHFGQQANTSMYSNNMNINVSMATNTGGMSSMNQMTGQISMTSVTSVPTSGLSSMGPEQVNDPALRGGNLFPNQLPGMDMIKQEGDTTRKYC

[13] = Gal4-VP16 luciferase reporter inhibitors, counter-screen for COUP-TFII antagonist project, cell-based, luminescence, HEK293 (AID 687007; in the data active means inhibition above about 13%); details: at 8.5 µM, stronger effect = higher value
[14] = biological target: COUP transcription factor 2 (Homo sapiens) (UniProt P24468); test: NR2F2 transcriptional activity inhibitors, confirmation, cell-based, luciferase reporter, HEK293, triplicate (AID 687008;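 active means mean inhibition over three repeats above a set limit taken from the earlier primary screen, cut at about 38% in these data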;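 further: 100% = cells given the luciferase reporter alone without the COUP-TF2 vector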); details: HEK293 NGFI-A luciferase reporter, luminescence; at 8.5 µM; stronger effect = higher value
Chain of COUP transcription factor 2 (Homo sapiens) (P24468 whole entry, looked up): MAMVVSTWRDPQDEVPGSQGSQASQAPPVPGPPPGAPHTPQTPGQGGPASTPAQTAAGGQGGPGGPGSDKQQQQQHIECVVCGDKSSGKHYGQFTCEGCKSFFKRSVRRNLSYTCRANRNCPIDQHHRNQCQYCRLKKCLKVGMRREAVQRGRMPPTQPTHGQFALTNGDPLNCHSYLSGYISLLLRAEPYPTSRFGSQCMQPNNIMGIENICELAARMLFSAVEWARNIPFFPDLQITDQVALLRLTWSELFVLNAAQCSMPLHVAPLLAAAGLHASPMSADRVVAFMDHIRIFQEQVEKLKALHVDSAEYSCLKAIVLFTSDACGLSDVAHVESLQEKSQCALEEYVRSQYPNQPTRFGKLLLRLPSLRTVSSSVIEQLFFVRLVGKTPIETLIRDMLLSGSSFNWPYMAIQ

[15] = StAR promoter reporter inhibitors, counter-screen for LRH-1 inverse agonist project, cell-based, luminescence, high throughput (AID 651611; in the data active means inhibition above about 28%); details: StAR promoter luciferase reporter counterscreen, at 3.6 µM, stronger effect = higher value
[16] = biological target: Nuclear receptor subfamily 5 group A member 2 (Homo sapiens) (UniProt O00482); test: LRH-1 (NR5A2) inverse agonists, retest, confirmation, cell-based, luminescence (AID 651613; in the data active means inhibition above about 42%;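 further: HEK293T cells co-transfected with LRH-1 and StAR promoter luciferase reporter; 0% = vehicle wells and 100% = parental cells lacking receptor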); details: cell-based LRH-1 luciferase reporter, inverse agonism; at 3.6 µM; stronger effect = higher value
Chain of Nuclear receptor subfamily 5 group A member 2 (Homo sapiens) (O00482 whole entry, looked up): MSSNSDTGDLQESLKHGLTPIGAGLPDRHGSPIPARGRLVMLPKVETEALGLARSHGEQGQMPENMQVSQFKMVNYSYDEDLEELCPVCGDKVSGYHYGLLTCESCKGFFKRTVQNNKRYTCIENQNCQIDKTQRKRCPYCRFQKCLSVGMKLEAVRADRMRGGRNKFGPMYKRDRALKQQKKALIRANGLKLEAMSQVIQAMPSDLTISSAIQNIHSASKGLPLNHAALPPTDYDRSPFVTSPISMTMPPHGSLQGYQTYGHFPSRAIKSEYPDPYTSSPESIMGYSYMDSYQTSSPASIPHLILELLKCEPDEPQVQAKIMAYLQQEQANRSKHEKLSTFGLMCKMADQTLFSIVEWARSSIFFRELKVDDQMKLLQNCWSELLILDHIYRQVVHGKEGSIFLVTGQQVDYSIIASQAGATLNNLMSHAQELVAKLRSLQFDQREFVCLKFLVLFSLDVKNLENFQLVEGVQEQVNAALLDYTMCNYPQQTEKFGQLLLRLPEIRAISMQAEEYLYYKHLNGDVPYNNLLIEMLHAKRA

[17] = biological target: Steroidogenic factor 1 (Homo sapiens) (UniProt Q13285); test: SF1 (NR5A1) inverse agonists, counter-screen for LRH-1 inverse agonist project, cell-based, luminescence, high throughput (AID 651614; in the data active means inhibition above about 44%;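 further: cells cotransfected with StAR promoter reporter and SF1 expression vector; 0% = vehicle on cells with receptor and 100% = vehicle on cells lacking receptor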); details: cell-based SF1 luciferase reporter, at 3.6 µM, stronger effect = higher value
Chain of Steroidogenic factor 1 (Homo sapiens) (Q13285 whole entry, looked up, the tested form may be a part): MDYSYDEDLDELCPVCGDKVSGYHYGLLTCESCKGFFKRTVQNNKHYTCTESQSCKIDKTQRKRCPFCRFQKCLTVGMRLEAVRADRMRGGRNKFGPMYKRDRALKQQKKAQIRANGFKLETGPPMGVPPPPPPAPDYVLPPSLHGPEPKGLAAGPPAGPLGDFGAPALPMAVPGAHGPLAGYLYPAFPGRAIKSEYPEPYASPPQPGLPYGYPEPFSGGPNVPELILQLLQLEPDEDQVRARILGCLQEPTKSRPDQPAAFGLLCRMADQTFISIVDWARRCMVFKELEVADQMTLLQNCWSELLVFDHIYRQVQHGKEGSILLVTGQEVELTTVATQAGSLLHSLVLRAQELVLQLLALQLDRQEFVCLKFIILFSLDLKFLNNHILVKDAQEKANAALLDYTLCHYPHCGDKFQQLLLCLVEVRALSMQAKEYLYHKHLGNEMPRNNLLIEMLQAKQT

[18] = VP16 transactivation reporter inhibitors, counter-screen for LRH-1 inverse agonist project, cell-based, luminescence, high throughput (AID 651615; in the data active means inhibition above about 33%); details: Gal4-VP16 luciferase reporter cells, at 3.6 µM, stronger effect = higher value

**Q.** Which inhibition [1] does the source give for `CCN1CCN(C(c2cccnc2)c2cc(Cl)c3cccnc3c2O)CC1` (stereo not drawn) here?
**A.** 67.8% (active)

**Q.** With `NC(=O)NC(=O)C(OC(=O)CCNS(=O)(=O)c1ccccc1)c1ccccc1` (stereo not drawn) as the compound, how does the inhibition [1] read?
**A.** 23.1%

**Q.** With `O=C(NCC1CCCO1)C(C(=O)c1ccccc1)n1cc(Cl)ccc1=O` (stereo not drawn) as the compound, how does the inhibition [2] read?
**A.** -2.76%

**Q.** And the inhibition [3]?
**A.** -0.21%

**Q.** What about the inhibition [4] of the same compound?
**A.** -1.24%

**Q.** With `O=C(CSc1ccc(-c2ccccn2)nn1)Nc1ccccc1` as the compound, how does the inhibition [2] read?
**A.** 5.71%

**Q.** What about the inhibition [3] of the same compound?
**A.** 6.8% (active)

**Q.** And the inhibition [4]?
**A.** 5%

**Q.** What about the inhibition [5] of the same compound?
**A.** 2.01%

**Q.** And the inhibition [6]?
**A.** 1.79%

**Q.** What about the inhibition [7] of the same compound?
**A.** 11.1%

**Q.** Which inhibition [8] does the source give for `COc1ccc(C(=O)COC(=O)c2ccc([N+](=O)[O-])s2)cc1OC` here?
**A.** 13.3%

**Q.** Which inhibition [2] does the source give for `CCOC(=O)c1ccc(NC(=O)Cn2cnc3cc(C)c(C)cc32)cc1` here?
**A.** 24.2% (active)

**Q.** What about the inhibition [3] of the same compound?
**A.** 18.4% (active)

**Q.** What about the inhibition [4] of the same compound?
**A.** 21.4%

**Q.** What about the inhibition [9] of the same compound?
**A.** 96% (active)

**Q.** What about the inhibition [10] of the same compound?
**A.** 87.5% (active)

**Q.** What about the inhibition [5] of the same compound?
**A.** 13.5% (active)

**Q.** What about the inhibition [6] of the same compound?
**A.** 14.5%

**Q.** What about the inhibition [7] of the same compound?
**A.** 21.8% (active)

**Q.** What about the inhibition [11] of the same compound?
**A.** 19.5%

**Q.** And the inhibition [12]?
**A.** 36.7%

**Q.** What about the inhibition [13] of the same compound?
**A.** 8.87%

**Q.** What about the inhibition [14] of the same compound?
**A.** 62.9% (active)

**Q.** What does the source list for `O=C(Nc1ccc(Br)cn1)c1ccc([N+](=O)[O-])o1`?
**A.** inhibition [2]: 99.3% (active); inhibition [3]: 11.8% (active); inhibition [4]: 30.2% (active); inhibition [15]: 11%; inhibition [16]: 54.7% (active); inhibition [17]: 55.6% (active); inhibition [18]: -5.48%; inhibition [5]: 7.78%; inhibition [6]: 9.86%; inhibition [7]: 81.2% (active)

**Q.** For `O=C(Cn1c(=O)sc2ccccc21)Nc1nc2c(s1)CCCC2`, which inhibition [2] is on record?
**A.** 2.31%

**Q.** What about the inhibition [3] of the same compound?
**A.** 4.07% (active)

**Q.** What about the inhibition [4] of the same compound?
**A.** 3.15%

**Q.** With `Cc1ccc(C)c(NC(=O)NNC(=O)c2ccc3ccccc3c2O)c1` as the compound, how does the inhibition [8] read?
**A.** 40.5% (active)
